Bioassay records: PubChem, National Center for Advancing Translational Sciences (NCATS)
Sampled rows, rich in hits. Any-hit rate of the full collection: about 19%.
Cycloheximide cs – affects cycloheximide protein synthesis inhibition readout, counter-screen | AID 2314 | cell reporter, cycloheximide protein synthesis inhibition counterscreen | 12% of 300,000 active | max response, %; in the data active = max response mostly above about 13%, no sharp cut-off; inactive = mostly below about 14%; also: read at 38.3 µM for the half of the compounds with a filed dose; 0% is about no effect
Pf growth 96h – P. falciparum growth inhibition at 96 hours | P. falciparum luciferase reporter growth, 96 h | Potency, µM (top dose mostly 28.7 µM), inactives show top-dose activity change, negative = inhibition, actives largely listed as inhibitors | 6.9% of 320,000 active | AID 504834; also: potency is read from the fitted curve at half-maximal effect; % is scaled to controls: 0 for no effect and ±100 for the full control effect
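Infected RBCs, 2% Hct / 0.05% parasitemia final; luciferase-reporter P. falciparum; cpd 96 h, 37 C, 5% CO2; luciferase detection reagent; luminescence.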
SARS PLP yeast – SARS-CoV PLP inhibition in yeast. AID 485353. S. cerevisiae expressing SARS-CoV PLpro, growth rescue. Potency, µM (series often up to 32.9 µM), for the others: at the highest dose activity, positive = growth rescue, actives largely listed as activators. 0.19% of 330,000 active; calls by dose curve; also: potency is read from the fitted curve at half-maximal effect; 0% is about no effect; nearly all actives have a fitted effect of over 55% in size
Shiga toxin inh – inhibitors of Shiga toxin in Vero cells. inhibition, % at 38.7 µM. 9.2% of 290,000 active. AID 2315. Vero cells, Shiga toxin protein synthesis inhibition reporter; in the data active = inhibition mostly above about 28%, no sharp cut-off; inactive = mostly below about 43%; also: 0% is about no effect
Pf growth 48h – P. falciparum growth inhibition at 48 hours (one generation) | Potency, µM (top dose mostly 28.7 µM), without a hit: at the top dose activity change, negative = inhibition, usual class: inhibitors | 5.9% of 310,000 active | P. falciparum luciferase growth in erythrocytes, 48 h | AID 504832; also: potency is read from the fitted curve at half-maximal effect; % is scaled to controls: 0 for no effect and ±100 for the full control effect
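First compound was added to culture medium, then infected red cells at 0.1% parasitemia and 2% hematocrit (final). After incubation at 37 C under 5% CO2, luciferase detection reagent was dispensed and light output recorded.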
AMA1-RON2 inh – inhibitors of Plasmodium falciparum AMA1-RON2 interaction; AlphaScreen AMA1-biotinylated RON2 peptide binding; Potency, µM (highest dose often 58.2 µM), without a hit: at the top dose activity change, negative = inhibition, usual class: inhibitors; 0.2% of 360,000 active; AID 720542;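 also: potency is read from the fitted curve at half-maximal effect; 0% = vehicle wells and -100% = peptide control; nearly all actives have a fitted effect of over 45% in size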
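AMA1 (3D7) with his tag at 25 nM final met compounds first, then biotinylated RON2 peptide at 25 nM; detection used donor plus acceptor beads, 10 µg/mL apiece, read by AlphaScreen after 30 min at room temperature.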
Numbers without * were called inactive; ? = inconclusive; · = not tested or not shown; [ ] = dose if it differs, or a comment. Unless noted, calls follow the shape of the dose curve; as a rule, active = well fitted curve in the direction sought with a large enough effect; inconclusive = small, poorly fitted or top-dose-only effect, or another doubt; inactive = no such curve, though single readings can be large; an effect the other way counts as inactive or inconclusive.

SMILES	Cycloheximide cs	Pf growth 96h	SARS PLP yeast	Shiga toxin inh	Pf growth 48h	AMA1-RON2 inh
O=C(Cn1cc(C(F)(F)F)ccc1=O)NC1CCCC1	·	-3%	-2%	·	-4%	-6%
CCCN1CCc2c(sc(NC(=O)c3ccc(S(=O)(=O)N(C)c4ccccc4)cc3)c2C(N)=O)C1	-4	9.3µM*	-2%	2	9.3µM*	-12%
CCOCCCNC(=O)c1cn(CC)c2ccc(S(=O)(=O)N(C)C3CCCCC3)cc2c1=O	-3	?	-3%	-9	9.3µM*	-10%
CCO[C@@H]1OC(C(=O)N2CCN(Cc3ccc4c(c3)OCO4)CC2)=C[C@H](C2CCCCC2)[C@H]1CCCO	1	0.93µM*	0%	-9	?	-5%
Cn1c(SCC(N)=O)nnc1-c1ccc(C(C)(C)C)cc1	17*	1%	-2%	14	56%	2%
CS/C(N)=N/N=C/c1ccc2c(c1)OCO2	25*	180%	0%	71*	109%	-18%
O=S(=O)(/C=C/c1ccccc1)NC1CCCCCCC1	-6	9%	-51%	-3	18%	21%
CCCC(=O)Nc1ccc(Oc2ccc(NC(=O)CCC)cc2)cc1	9	2%	11%	-2	15%	-3%
O=C(C1=NN[C@@H]2C(=O)N(c3cccc(C(F)(F)F)c3)C(=O)[C@H]12)c1cnccn1	1	16%	-1%	-10	1%	13%
CC(C)c1ccc(/C=C2\SC(=O)N(CC(=O)NC3C=CS(=O)(=O)C3)C2=O)cc1 (stereo unspecified)	12*	?	6%	27	?	-5%
O=C(O)CCNC(=O)/C(=C\c1ccco1)NC(=O)c1ccco1	-4	11%	·	-9	3%	38%
CC(=O)Nc1cccc(-c2nc3ccccc3[nH]2)c1	15	?	4%	36	75%	6%
CN(C)CCN(C(=O)c1ccc(S(=O)(=O)N(C)c2ccccc2)cc1)c1nc2cc3c(cc2s1)OCO3	18*	37%	-1%	28	30%	0%
Cc1cc(-c2ccc(N=Nc3c(S(=O)(=O)O)cc4cc(S(=O)(=O)O)cc(N)c4c3O)c(C)c2)ccc1N=Nc1c(S(=O)(=O)O)cc2cc(S(=O)(=O)O)cc(N)c2c1O	·	9.5µM*	1%	·	6.6µM*	·
COCCNC(=O)CSc1nc(-c2ccccc2)c(-c2ccccc2)o1	-4	·	-8%	-29	8.3µM*	0%
COc1ccc(C(=O)NCc2nnc(SCC(=O)N3CCc4ccccc43)n2Cc2ccccc2)cc1	-5	19%	6%	-6	-10%	-6%
CCC(C)OC(=O)c1[nH]c2c(c1C)C(=O)CC(c1ccc(N(C)C)cc1)C2 (stereo unspecified)	41*	4%	-18%	57*	?	-15%
CC(C)NS(=O)(=O)c1ccc(CCC(=O)Nc2cc(Cl)ccc2Oc2ccccc2)cc1	-3	?	11%	-7	·	-11%
COc1ccc(N(C)S(=O)(=O)c2cccc(C(=O)NCC(c3ccco3)N3CCCC3)c2)cc1 (stereo unspecified)	·	?	0%	·	9.3µM*	13%
O=C(NNC(=S)Nc1ccc(F)cc1)c1cccc([N+](=O)[O-])c1	8	82%	-1%	7	62%	122%
Cc1ccccc1C(=O)Nc1ccc2c(c1)OCCO2	18*	?	-7%	20	194%	4%
COc1ccc(OC)c(NC(=O)c2cccc(S(=O)(=O)N(Cc3ccccc3)c3ccccc3OC)c2)c1	2	7.4µM*	-3%	-6	15µM*	-5%
CCC(C(=O)NCCc1ccc(C)cc1)n1nc(C)c2c(C)n(-c3ccccc3)nc2c1=O (stereo unspecified)	2	0%	7%	-3	?	7%
O=S(=O)(c1ccccc1)c1cnn(-c2ccccc2)c1-c1ccc(Cl)cc1	-1	2.9µM*	-12%	3	12µM*	-10%
Cc1cc(/C=C2\C(=O)NC(=O)N(Cc3ccco3)C2=O)c(C)n1-c1ccc(O)cc1	17*	29%	10%	15	0%	-6%
SMILES	Cycloheximide cs	Pf growth 96h	SARS PLP yeast	Shiga toxin inh	Pf growth 48h	AMA1-RON2 inh
CCn1ncc([N+](=O)[O-])c1C(=O)Nc1c(C)nn(Cc2ccc(F)cc2)c1C	-2	8%	2%	-11	-2%	13%
CCN(CC)c1ccc(NC(=O)COC(=O)COc2ccccc2[N+](=O)[O-])cc1	6	31%	-17%	-8	18%	?
CCN(C(=O)COC(=O)c1ccc(N2C(=O)c3ccccc3C2=O)cc1)C1CCS(=O)(=O)C1 (stereo unspecified)	-1	8%	0%	-8	12%	5%
O=[N+]([O-])c1ccc(COc2ccc(CNc3ccccc3)cc2)cc1	36*	93%	20%	34	16%	-14%
O=C(COC(=O)COc1ccccc1)Nc1ncc(Cl)cc1Cl	·	·	-2%	·	·	-2%
CCOC(=O)CN1C(=O)C(C)(C)Oc2ccc(C(=O)NC(C)(C)CC)cc21	22*	16%	-1%	9	-5%	2%
COc1ccccc1CCc1nnc(CCC(=O)NCC2CCCO2)o1 (stereo unspecified)	4	-20%	0%	7	5%	-9%
CCOc1cc(/C=N/NC(=O)COc2ccccc2C)ccc1OC(=O)c1cccs1	-1	36%	-1%	-5	-4%	-1%
Cc1csc(NC(=O)C2CCCCC2)n1	24*	129%	-1%	·	74%	1%
O=C(COc1ccc(Cl)cc1Cl)Nc1cccnc1	45*	20%	-7%	86*	76%	9%
Cc1noc(C)c1COC(=O)c1ccccc1Sc1ccccc1C#N	0	12µM*	0%	-10	·	-1%
C/C(=N\Nc1cc(Cl)nc(C)n1)c1ccccc1	28*	121%	-3%	46*	37%	-3%
C=CCN(CC=C)C(=O)C(=O)c1ccn(-c2c(C)csc2C(=O)OC)c1	-2	?	0%	-6	?	0%
O=C(NCCCn1ccnc1)C1CC(c2ccccc2Cl)=NO1 (stereo unspecified)	-5	53%	0%	15	5%	?
COCCn1c(C)cc(C(=O)COC(=O)c2ccc(Br)o2)c1C	29*	31%	-1%	55*	253%	-20%
Fc1ccc(NC(=S)NC2CC3CCC(C2)N3Cc2ccco2)cc1 (stereo unspecified)	-7	-18%	0%	12	-3%	8%
COc1ccc(S(=O)(=O)N2CCOCC2)cc1NC(=O)C1CCN(S(=O)(=O)c2ccc(Cl)cc2)CC1	·	·	·	·	·	2%
CCCOC(=O)c1ccc(NC(=O)Cc2cccs2)cc1	35*	9%	-5%	51*	13%	13%
Cc1ccc(C(=O)Oc2cc(-c3ccccc3)no2)cc1	4	?	-1%	31	·	11%
C=CCOC(=O)C1=C(C)NC(SC)=C(C#N)C1c1ccc(OCC)cc1 (stereo unspecified)	-8	12µM*	4%	-6	8.3µM*	-5%
Cc1cc(=O)[nH]c(SCc2cccc3ccccc23)n1	1	3.7µM*	-2%	-7	-3%	-5%
Cc1ccc(S(=O)(=O)N2CCCCCC2)cc1C(=O)Nc1cccnc1	-6	-17%	1%	-11	?	3%
COc1cc(C(=O)Nc2ccc3nc(N4CCN(C)CC4)cc(C)c3c2)cc(OC)c1OC	9	-1%	0%	26	0.33µM*	-3%
CC1CCN(C(=O)CSc2nc3ccccc3[nH]2)CC1	59*	35%	1%	66*	115%	-6%
